Results filed as inconclusive are left out. Activity calls are given as the source filed them. Unless noted, calls follow the shape of the dose curve; as a rule, active = well fitted curve in the direction sought with a large enough effect in the repeat runs; inconclusive = weak or mixed curves; inactive = no such curve, though single readings can be large; an effect the other way counts as inactive or inconclusive.
Assays:
[1] = target: Thyrotropin receptor (Homo sapiens) (UniProt P16473); assay: qHTS assay to identify small molecule antagonists of the thyroid stimulating hormone receptor (TSHR) signaling pathway (AID 1259385; calls by dose curve; also: nearly all actives have a fitted effect of over 20% in size)
Chain of Thyrotropin receptor (Homo sapiens) (P16473 whole entry, looked up): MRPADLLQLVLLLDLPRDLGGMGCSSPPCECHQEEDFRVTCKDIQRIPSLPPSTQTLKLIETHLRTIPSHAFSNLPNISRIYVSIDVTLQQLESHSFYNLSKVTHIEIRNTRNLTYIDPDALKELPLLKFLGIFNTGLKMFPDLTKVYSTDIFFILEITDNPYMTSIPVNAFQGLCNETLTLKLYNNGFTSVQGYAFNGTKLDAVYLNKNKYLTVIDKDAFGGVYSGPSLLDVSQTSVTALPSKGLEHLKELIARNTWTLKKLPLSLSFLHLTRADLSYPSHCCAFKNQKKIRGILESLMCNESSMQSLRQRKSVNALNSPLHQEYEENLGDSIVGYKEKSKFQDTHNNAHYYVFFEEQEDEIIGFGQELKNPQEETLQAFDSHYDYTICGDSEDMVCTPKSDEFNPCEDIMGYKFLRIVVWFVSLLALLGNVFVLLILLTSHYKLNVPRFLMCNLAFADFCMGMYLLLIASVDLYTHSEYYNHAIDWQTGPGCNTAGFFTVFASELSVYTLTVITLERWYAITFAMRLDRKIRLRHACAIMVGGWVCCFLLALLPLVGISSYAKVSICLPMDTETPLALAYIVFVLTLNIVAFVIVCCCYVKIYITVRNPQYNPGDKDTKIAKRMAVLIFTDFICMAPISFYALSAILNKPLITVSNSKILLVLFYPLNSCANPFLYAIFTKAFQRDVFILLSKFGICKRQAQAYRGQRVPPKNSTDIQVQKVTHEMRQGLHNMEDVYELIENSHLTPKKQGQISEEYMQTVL
Summary of the method: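 TSHR-HEK293 cells (800/well) plated 18 h, then compounds with Ro20-1724 and TSH at 1.5 ng/mL final, 30 min at room temperature. cAMP quantified by HTRF (cAMP-d2/anti-cAMP-cryptate, 1 h); 15 concentrations in triplicate.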

[2] = qHTS assay to identify small molecule agonists of the estrogen receptor alpha (ER-alpha) signaling pathway in the presence of an antagonist - cell viability counter screen (AID 1259386);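 also: series mostly up to about 92 µM; cells exposed to compounds for 22 h at 37 °C before the viability read; nearly all actives have a fitted effect of over 30% in size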
Summary of the method: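 ICI-182,780 at 10.0nM final accompanies the compound titration (15 concentrations, 22hr, 37C) on VM7Luc4E2 cells. The CellTiter-Fluor fluorescence readout runs in the same wells as the luciferase assay.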

[3] = target: Progesterone receptor (Homo sapiens) (UniProt P06401); assay: qHTS assay to identify small molecule agonists of the progesterone receptor (PR) signaling pathway (AID 1346784; calls by dose curve; also: nearly all actives have a fitted effect of over 30% in size)
Chain of Progesterone receptor (Homo sapiens) (P06401 whole entry, looked up): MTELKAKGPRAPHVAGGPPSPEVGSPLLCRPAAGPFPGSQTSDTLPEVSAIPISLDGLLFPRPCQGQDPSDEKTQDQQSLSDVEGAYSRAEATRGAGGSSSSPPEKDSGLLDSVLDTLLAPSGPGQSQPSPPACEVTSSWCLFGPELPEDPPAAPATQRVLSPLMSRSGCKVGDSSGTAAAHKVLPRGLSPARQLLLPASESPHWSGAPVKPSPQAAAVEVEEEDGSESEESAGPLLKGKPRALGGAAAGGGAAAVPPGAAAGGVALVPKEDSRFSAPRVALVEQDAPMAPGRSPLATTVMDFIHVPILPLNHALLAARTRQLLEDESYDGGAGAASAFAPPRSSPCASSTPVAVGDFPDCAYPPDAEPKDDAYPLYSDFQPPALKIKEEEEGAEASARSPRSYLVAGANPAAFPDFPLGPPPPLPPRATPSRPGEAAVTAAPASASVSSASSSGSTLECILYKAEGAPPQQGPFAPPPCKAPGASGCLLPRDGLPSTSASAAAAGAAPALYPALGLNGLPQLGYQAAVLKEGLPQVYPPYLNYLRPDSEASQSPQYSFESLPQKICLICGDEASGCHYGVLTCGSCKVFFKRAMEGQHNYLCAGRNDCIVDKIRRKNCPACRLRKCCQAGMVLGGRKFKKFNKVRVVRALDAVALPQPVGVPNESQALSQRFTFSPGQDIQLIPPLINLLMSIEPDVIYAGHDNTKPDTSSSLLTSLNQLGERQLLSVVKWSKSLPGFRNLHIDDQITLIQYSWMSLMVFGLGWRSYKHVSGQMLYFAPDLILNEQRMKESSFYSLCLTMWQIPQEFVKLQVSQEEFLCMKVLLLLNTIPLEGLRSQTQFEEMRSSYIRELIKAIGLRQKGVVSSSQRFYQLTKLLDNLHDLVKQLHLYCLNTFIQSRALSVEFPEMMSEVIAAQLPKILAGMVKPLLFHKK
Summary of the method: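 PR-UAS-bla HEK 293T cells carrying a UAS-driven beta-lactamase reporter were seeded in medium with 2% charcoal-stripped FBS, preincubated 6 hr at 37C, then exposed to compounds in DMSO for 16 hr; agonism was read by LiveBLAzer B/G FRET fluorescence.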

[4] = target: Progesterone receptor (Homo sapiens) (UniProt P06401); assay: qHTS assay to identify small molecule antagonists of the progesterone receptor (PR) signaling pathway (AID 1346795; active = well fitted inhibition curve with a large enough effect in the signal ratio in the repeat runs, not every such curve was filed as active; the % refers to the signal ratio)
Summary of the method: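 PR-UAS-bla HEK293T cells carrying a UAS-driven beta-lactamase reporter were plated in medium with 2% charcoal-stripped FBS and rested 6 hr at 37C. Compounds were added with 1 nM R5020 (final) for 16 hr, then FRET substrate loaded 2 hr at room temperature.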

[5] = qHTS assay to identify small molecule antagonists of the progesterone receptor (PR) signaling pathway - cell viability counter screen (AID 1346798); also: series mostly up to about 92 µM; nearly all actives have a fitted effect of over 50% in size
Summary of the method: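 PR-UAS-bla HEK293T cells in medium with 2% charcoal-stripped FBS were treated with compounds plus R5020 for 16 hr at 37C. Cell viability was then read by CellTiter-Glo luminescence after 30 min at room temperature in the same wells.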

[6] = qHTS assay to identify small molecule agonists of the progesterone receptor (PR) signaling pathway - cell viability counter screen (AID 1346799; calls by dose curve; also: nearly all actives have a fitted effect of over 45% in size)
Summary of the method: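 PR-UAS-bla HEK293T cells, 3,000 per well in medium with 2% charcoal-stripped FBS, were preincubated 6 hr at 37C, then exposed to compounds for 16 hr; viability was read as CellTiter-Glo luminescence after 30 min at room temperature.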

[7] = qHTS assay to identify small molecule antagonists of the TGF-beta/Smad signaling pathway - cell viability counter screen (AID 1346824); also: nearly all actives have a fitted effect of over 50% in size
Summary of the method: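 SBE-bla HEK 293T cells, incubated overnight, then compound plus 0.25 ng/mL TGF-beta1 (stock added) for 5 hr at 37 C. Viability was read in the same wells by CellTiter-Glo luminescence after 30 min at room temperature.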

[8] = qHTS assay to identify small molecule agonists of the TGF-beta/Smad signaling pathway - cell viability counter screen (AID 1346829); also: top concentration of the series differs between compounds; nearly all actives have a fitted effect of over 45% in size
Summary of the method: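 Same-well cytotoxicity: CellTiter-Glo added after the 2 hr room-temperature beta-lactamase substrate step, luminescence measured 30 min later; cells had 5 hr of compound at 37 C.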

[9] = qHTS assay to identify small molecule agonists of the TGF-beta/Smad signaling pathway (AID 1346859; active = well fitted activation curve with a large enough effect in the signal ratio in the repeat runs, not every such curve was filed as active; the % refers to the signal ratio; also: series mostly up to about 77 µM)
Summary of the method: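 HEK 293T cells stably carrying a beta-lactamase reporter driven by the Smad binding element were seeded overnight, exposed to DMSO-dissolved compounds for 5 hr at 37 C, 5% CO2, then loaded with FRET substrate for 2 hr at room temperature.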

[10] = target: Thyrotropin-releasing hormone receptor (Homo sapiens) (UniProt P34981); assay: qHTS assay to identify small molecule antagonists of the thyrotropin-releasing hormone receptor (TRHR) signaling pathway (AID 1346877; active = well fitted inhibition curve with a large enough effect in the repeat runs, not every such curve was filed as active; also: series mostly up to about 51 µM)
Chain of Thyrotropin-releasing hormone receptor (Homo sapiens) (P34981 whole entry, looked up): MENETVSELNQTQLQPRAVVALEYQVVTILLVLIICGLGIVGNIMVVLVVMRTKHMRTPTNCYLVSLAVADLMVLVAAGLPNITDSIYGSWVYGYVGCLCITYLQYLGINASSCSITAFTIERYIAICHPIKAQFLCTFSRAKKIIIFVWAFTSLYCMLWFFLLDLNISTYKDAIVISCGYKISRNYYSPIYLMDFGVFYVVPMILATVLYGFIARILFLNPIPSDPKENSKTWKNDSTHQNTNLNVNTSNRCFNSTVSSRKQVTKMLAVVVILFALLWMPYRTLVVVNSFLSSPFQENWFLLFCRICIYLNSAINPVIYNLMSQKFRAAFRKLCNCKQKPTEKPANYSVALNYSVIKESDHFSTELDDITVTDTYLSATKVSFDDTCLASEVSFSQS
Summary of the method: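 Screening used HEK293 cells engineered with TRHR, with a brief 5 min room-temperature compound exposure preceding addition of TRH to 1 nM. The read-out was kinetic calcium-dye fluorescence, concentration-response from 15 doses in triplicate.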
% is scaled to controls: 0 for no effect and ±100 for the full control effect.

CCCCCCC(=O)CCCCCC/C=C/C[C@@H](O)[C@H](O)[C@@](N)(CO)C(=O)O
inactive: activity change, negative = inhibition [1] -2.59% [at 19 µM] | activity change, negative = cytotoxicity [2] -0.798% [at 19 µM] | activation [3] -0.536% [at 19 µM] | activity change, negative = inhibition [4] 0.638% [at 18.9 µM] | activity change, negative = cytotoxicity [5] -9.78% [at 18.9 µM] | activity change, negative = cytotoxicity [6] -2.82% [at 19 µM] | viability change, negative = cytotoxic [7] -3.48% [at 15.8 µM] | activity change, negative = cytotoxicity [8] 4.19% [at 15.8 µM] | activation [9] -6.21% [at 15.8 µM] | activity, negative = inhibition [10] 7.27% [at 10.5 µM]

CC(Cc1ccccc1)NCCCCl (stereo unspecified)
inactive: outcome [1] | Potency [2] | Potency [3] | Potency [4] | Potency [5] | Potency [6] | outcome [7] | Potency [8] | outcome [9] | Potency [10]

c1cncc([C@@H]2CCCCN2)c1
inactive: outcome [1] | Potency [2] | Potency [3] | Potency [4] | Potency [5] | Potency [6] | outcome [7] | Potency [8] | outcome [9] | Potency [10]

O=C(Cl)OCc1ccccc1
inactive: outcome [1] | Potency [2] | Potency [3] | Potency [4] | Potency [5] | Potency [6] | outcome [7] | Potency [8] | outcome [9] | Potency [10]

BrCCc1ccccc1
inactive: outcome [1] | Potency [2] | Potency [3] | Potency [4] | Potency [5] | Potency [6] | outcome [7] | Potency [8] | outcome [9] | Potency [10]

N#CC(Br)(Br)C(N)=O
inactive: outcome [1] | Potency [2] | Potency [3] | Potency [4] | Potency [5] | Potency [6] | outcome [7] | Potency [8] | outcome [9] | Potency [10]

C=CC=O
inactive: outcome [1] | Potency [2] | Potency [3] | Potency [4] | Potency [5] | Potency [6] | outcome [7] | Potency [8] | outcome [9] | Potency [10]

O=C(Cl)C(Cl)Cl
inactive: outcome [1] | Potency [2] | Potency [3] | Potency [4] | Potency [5] | Potency [6] | outcome [7] | Potency [8] | outcome [9] | Potency [10]

CCOC(=O)CCl
inactive: outcome [1] | Potency [2] | Potency [3] | Potency [4] | Potency [5] | Potency [6] | outcome [7] | Potency [8] | outcome [9]

O=S1(=O)OCCO1
inactive: outcome [1] | Potency [2] | Potency [3] | Potency [4] | Potency [5] | Potency [6] | outcome [7] | Potency [8] | outcome [9] | Potency [10]

Clc1cc2c(cc1Cl)Oc1cc(Cl)c(Cl)cc1O2
inactive: activity change, negative = inhibition [1] -3.4% [at 0.349 µM] | activity change, negative = cytotoxicity [2] 0.532% [at 0.349 µM] | activation [3] 2.35% [at 0.349 µM] | activity change, negative = inhibition [4] 5.7% [at 0.348 µM] | activity change, negative = cytotoxicity [5] -11.1% [at 0.348 µM] | activity change, negative = cytotoxicity [6] 4.69% [at 0.349 µM] | viability change, negative = cytotoxic [7] -2.55% [at 0.29 µM] | activity change, negative = cytotoxicity [8] 9.06% [at 0.29 µM] | activation [9] 2% [at 0.29 µM] | activity, negative = inhibition [10] 2.75% [at 0.194 µM]

C=CCCC#N
inactive: outcome [1] | Potency [2] | Potency [3] | Potency [4] | Potency [5] | outcome [7] | Potency [8] | outcome [9] | Potency [10]

O=C1CCCCC1Cl (stereo unspecified)
inactive: outcome [1] | Potency [2] | Potency [3] | Potency [4] | Potency [5] | Potency [6] | outcome [7] | outcome [9]

ClCOCCl
inactive: outcome [1] | Potency [2] | Potency [3] | Potency [4] | Potency [5] | outcome [7] | Potency [8] | outcome [9]

COP(=O)(OC)O/C(C)=C/C(=O)N(C)C
inactive: outcome [1] | Potency [2] | Potency [3] | Potency [4] | Potency [5] | outcome [7] | Potency [8] | outcome [9] | Potency [10]

C#CCOC(=O)/C=C(C)/C=C/CC(C)CCCC(C)C (stereo unspecified)
inactive: outcome [1] | Potency [2] | Potency [3] | Potency [4] | Potency [5] | Potency [6] | outcome [7] | Potency [8] | outcome [9] | Potency [10]

COc1cccc([C@@]2(O)CCCC[C@@H]2CN(C)C)c1
inactive: outcome [1] | Potency [2] | Potency [3] | Potency [4] | Potency [5] | outcome [7] | outcome [9]

C1CN2CCC1CC2
inactive: outcome [1] | Potency [2] | Potency [3] | Potency [4] | Potency [5] | outcome [7] | outcome [9] | Potency [10]

COc1cccc(C=O)c1
inactive: outcome [1] | Potency [2] | Potency [3] | Potency [4] | Potency [5] | outcome [7] | outcome [9] | Potency [10]

CCCC[N+](=O)[O-]
inactive: outcome [1] | Potency [2] | Potency [3] | Potency [4] | Potency [5] | Potency [6] | outcome [7] | outcome [9] | Potency [10]

NC(=O)CS(=O)C(c1ccccc1)c1ccccc1 (stereo unspecified)
inactive: outcome [1] | Potency [2] | Potency [3] | Potency [4] | Potency [5] | Potency [6] | outcome [7] | outcome [9] | Potency [10]

CCCCS(=O)(=O)Cl
inactive: outcome [1] | Potency [2] | Potency [3] | Potency [4] | Potency [5] | outcome [7] | outcome [9] | Potency [10]

CCCC(C)(COC(N)=O)COC(N)=O
inactive: outcome [1] | Potency [2] | Potency [3] | Potency [4] | Potency [5] | Potency [6] | outcome [7] | outcome [9]

O=C(O)CBr
inactive: outcome [1] | Potency [2] | Potency [3] | Potency [4] | Potency [5] | Potency [6] | outcome [7] | outcome [9] | Potency [10]

CNC(=O)NC(O)C(Cl)(Cl)Cl (stereo unspecified)
inactive: outcome [1] | Potency [2] | Potency [3] | Potency [4] | Potency [5] | Potency [6] | outcome [7] | outcome [9] | Potency [10]

CCCOc1nn(C(=O)NS(=O)(=O)c2ccccc2C(=O)OC)c(=O)n1C
inactive: outcome [1] | Potency [2] | Potency [3] | Potency [4] | Potency [5] | Potency [6] | Potency [8] | outcome [9]

— PubChem BioAssay (Tox21)
